The values that follow come from paper PMC4552634, “A New Set of Chemical Starting Points with Plasmodium falciparum Transmission-Blocking Potential for Antimalarial Drug Discovery” (PLoS ONE, 2015).

As usually defined, the % Inhibition is the relative decrease from the control value, in per cent.

Each structure is given as a SMILES string. The whole screen tested about 13,000 compounds, of which about 3,200 (25%) showed an effect of 50% or more. This is one part of the list.

This experiment relates to P. falciparum stage V gametocytes. Further details: BacTiter-Glo ATP luminescence viability of purified stage V gametocytes in 384-well plates, per cent inhibition versus DMSO. Conditions: 48 h, 5 µM; inhibitor.
With `O=C(Nc1ccc(-c2ccc(-c3nc4ccccc4[nH]3)cc2)cc1)Nc1ccc(Cl)c(Cl)c1` [TCMDC-133279], the “% Inhibition” value is reported as -60.39%.

`Cc1cc(N2CCCCC2)nc2ccc(NC(=O)c3cc(=O)c4ccccc4o3)cc12` [TCMDC-123602]: the “% Inhibition” value is 13.04%.

Turning to `O=C(Nc1ccc(-c2ccc(-c3nc4ccccc4[nH]3)s2)cc1)Nc1ccc(Cl)c(Cl)c1` [TCMDC-133283], the “% Inhibition” value is listed as 1.039%.

Take `CCCc1cc(Cc2cnc(N)nc2N)cc(CCC)c1O` [TCMDC-137695]: the “% Inhibition” value was -57.47%.

For `CN1CCC(N2CCN(Cc3cccc(-c4ccc(-c5nc6ccc(C(F)(F)F)cc6[nH]5)cc4)c3)CC2)CC1` [TCMDC-133842], the “% Inhibition” value stood at 104%.

For `O=C(/C=C/c1ccc(Cl)c(Cl)c1)NCCC1CCC(N2CCC(c3c[nH]c4ccccc34)CC2)CC1` (stereo not drawn) [TCMDC-139823], the “% Inhibition” value stood at 54.15%.

With `O=C(Nc1cccc(-c2cccc(-c3nc4ccc(C(F)(F)F)cc4[nH]3)c2)c1)c1ccncc1` [TCMDC-136963], the “% Inhibition” value stood at -4.28%.

Turning to `CN1CCN(CC(=O)Nc2cccc(-c3ccc(-c4nc5cc(F)ccc5[nH]4)s3)c2)CC1` [TCMDC-136986], the “% Inhibition” value is given as 9.75%.

Regarding `CCCN1CCN(CCCNc2c3ccccc3nc3ccccc23)CC1` [TCMDC-137478], the “% Inhibition” value was found to be 97.73%.

On to `CCOc1cc(C(C)C)ccc1N1CCN(CCCCNC(=O)c2ccc(NC(=O)c3ccc(Cl)cc3)cc2)CC1` [TCMDC-138519], for which the “% Inhibition” value is -10.71%.

For `CS(=O)(=O)c1ccc(CCNCc2ccc(-c3ccc(CN(C(=O)c4cccc(C#N)c4)C4CCN(Cc5ccccc5)CC4)cc3)nc2)cc1` [TCMDC-141518], the “% Inhibition” value was determined as 63.72%.

For `O=C(NCC1CCN(Cc2ccc(F)cc2)C1)c1cc(-c2cccc(C(F)(F)F)c2)cs1` (stereo not drawn) [TCMDC-134481], the “% Inhibition” value was found to be 39.58%.

On to `COc1ccc(N2CCN(CCCCNC(=O)c3ccc(NC(=O)c4ccc(Cl)c(Cl)c4)cc3)CC2)c(OC)c1` [TCMDC-138159], for which the “% Inhibition” value was 58.71%.

Consider `COc1cc2nccc(Nc3cc(C)cc(O)c3)c2cc1OC.Cl` [TCMDC-138196], for which the “% Inhibition” value was -1.594%.

Take `C=CC(=O)Nc1ccc(Cl)cc1C(O)c1ccccc1` (stereo not drawn) [TCMDC-131787]: the “% Inhibition” value was 1.536%.

Turning to `O=C(Nc1ccc(Oc2ccc(OC(F)(F)F)cc2)cc1)c1ccco1` [TCMDC-124049], the “% Inhibition” value is on record as 6.868%.

For `O=C(/C=C/c1ccc(Cl)cc1)NCCCCCN1CCCC(C(=O)Nc2ccc(Cl)c(Cl)c2)C1` (stereo not drawn) [TCMDC-136125], the “% Inhibition” value turned out to be -14.11%.

As for `Cc1cc(CNCCCCCCCNCc2cccc([N+](=O)[O-])c2)ccc1O` [TCMDC-140416], the “% Inhibition” value was 12.73%.

`Cc1cc(-c2ccc(CN3Cc4ccccc4C3)cc2)ccc1S(=O)(=O)NCCN1CCCC1` [TCMDC-132293]: the “% Inhibition” value was 17.83%.

Regarding `CC(=O)Nc1cccc(-c2cnc(N)c3cc(-c4ccc5c(c4)OCO5)ccc23)c1` [TCMDC-134504], the “% Inhibition” value was 30.5%.

With `NC(N)=NN=CC(=O)Nc1ccc(Cl)c(C(F)(F)F)c1` [TCMDC-137561], the “% Inhibition” value is 9.011%.

As for `Cc1ccc2c(NN=CC=Cc3ccccc3)cc(C)nc2c1` [TCMDC-142075], the “% Inhibition” value came out at -22.28%.

Regarding `CCc1ccc(S(=O)(=O)Nc2ccc(CCN3CCC(N4CCCCC4)CC3)cc2)cc1` [TCMDC-134089], the “% Inhibition” value was 86.75%.

As to `CCCCCCCCCN(CCC)C(=O)[C@@H]1OC(C(=O)OC(c2ccccc2)c2ccccc2)=C[C@H](NC(=O)OC(C)(C)C)[C@H]1NC(C)=O` [TCMDC-132020], the “% Inhibition” value is listed as -25.5%.

Consider `CCc1cc(-c2onc(C(F)(F)F)c2-c2ccccc2)c(O)cc1OC` [TCMDC-124464], for which the “% Inhibition” value came to 25.65%.

As to `CCN(CC)S(=O)(=O)c1ccc(C(=O)Oc2ccccc2N(Cc2ccc(OC)cc2)C2=NS(=O)(=O)c3ccccc32)cc1` [TCMDC-125657], the “% Inhibition” value is 32.63%.

With `Cc1cccc2[nH]c(-c3ccc(-c4ccc(CN5CCCC5CN)cc4)cc3)nc12` (stereo not drawn) [TCMDC-132999], the “% Inhibition” value worked out at 66.58%.

In the case of `COc1ccc2nccc([C@@H](O)CN3CCC(NCCc4c[nH]c5ccccc45)CC3)c2c1` [TCMDC-140938], the “% Inhibition” value is reported as 7.162%.

Consider `Cc1cc(CN2CCC(N3CC(c4ccccc4)(c4ccccc4)OC3=O)C2)ccc1O` (stereo not drawn) [TCMDC-136072], for which the “% Inhibition” value was found to be -30.84%.

Consider `O=C(NCCCCN1CCC(c2ccc3c(c2OCC2COCO2)CCCC3)CC1)c1ccc(-c2ccc(C(F)(F)F)cc2)cc1` (stereo not drawn) [TCMDC-138770], for which the “% Inhibition” value worked out at 14.16%.

In the case of `Cc1cccc2[nH]c(=O)c([N+](=O)[O-])c(O)c12` [TCMDC-131384], the “% Inhibition” value is -28.29%.

Consider `CCOc1cc(C(=O)NCCN(C(C)C)C(C)C)ccc1-c1nc2ccc(Cl)cc2[nH]1` [TCMDC-140910], for which the “% Inhibition” value is recorded as 18.37%.

For `COc1ccc2nccc([C@@H](O)CN3CCC(NC(=O)/C=C/c4c[nH]c5c(C)cccc45)CC3)c2c1` [TCMDC-141000], the “% Inhibition” value is given as -6.826%.

For the molecule `Cc1ccc(Nc2nc3cc(Nc4ccnc(Nc5cccc(CS(C)(=O)=O)c5)n4)ccc3o2)cc1` [TCMDC-141957], the “% Inhibition” value was -56.36%.

For the molecule `COc1cc2nc(NCc3ccc(S(N)(=O)=O)cc3)nc(Nc3ccc(Oc4ccccc4)cc3)c2cc1OC` [TCMDC-138256], the “% Inhibition” value is 65.95%.

With `O=C(/C=C/c1ccc(Cl)c(Cl)c1)NCCCCCN1CCCN(C(=O)Nc2ccc([N+](=O)[O-])cc2)CC1` [TCMDC-135754], the “% Inhibition” value is given as -58.55%.

For the molecule `Cc1cc(OCC2CCCN(c3ncc(C(=O)NC4CC4)cc3Cl)C2)ccc1F` (stereo not drawn) [TCMDC-134314], the “% Inhibition” value is reported as 18.53%.

Take `CCN(CC)/C(=N/C(=N)Nc1ccc(Br)cc1)NCCCCCCN/C(=N\C(=N)Nc1ccc(Br)cc1)N(CC)CC` [TCMDC-131814]: the “% Inhibition” value is reported as 118.9%.

For the molecule `CCN1CCCC1CNC(=O)c1cc2c(-c3ccc(Cl)cc3)nn(C)c2s1` (stereo not drawn) [TCMDC-123579], the “% Inhibition” value amounted to 67.12%.

`COc1ccc(-c2nc(NC(=O)CS(=O)(=O)c3ccccc3)sc2C)cc1` [TCMDC-123525]: the “% Inhibition” value is 48.52%.

For `O=C(/C=C/c1ccc(C(F)(F)F)cc1)N1CCc2cc3nccc(N4CCN5CCC[C@H]5C4)c3cc21` [TCMDC-140045], the “% Inhibition” value was determined as 20.84%.

For `Cc1cccc(CNc2nc(C)cc(NCCC(=O)NCCOc3ccccc3)n2)c1` [TCMDC-134884], the “% Inhibition” value was 13.93%.

As to `C[C@H](Cc1ccc(C[C@@H](C)NC[C@H](O)c2cccc(Cl)c2)cc1)NC[C@H](O)COc1ccccc1` [TCMDC-131549], the “% Inhibition” value turned out to be 104.7%.

Regarding `Fc1ccc(-c2oc(C3CCN(CCc4ccc(-c5nc(=S)o[nH]5)cc4)CC3)nc2COCC(F)(F)F)cc1` [TCMDC-138124], the “% Inhibition” value stood at 11.59%.

Turning to `Cc1[nH]c(C)c(-c2ccc(-c3cccc(Cl)c3)nc2)c(=O)c1Br` [TCMDC-136160], the “% Inhibition” value was determined as 67.06%.

In the case of `CCCCCN1C(=O)C(c2ccccc2)(c2ccccc2)N=C1N` [TCMDC-136877], the “% Inhibition” value stood at -32.2%.

Take `Cc1ccc(-c2cc(C(=O)Nc3ccc(S(=O)(=O)N4CCCCC4C)cc3)[nH]n2)c(O)c1` (stereo not drawn) [TCMDC-124908]: the “% Inhibition” value is given as -44.76%.

Consider `COc1cccc(C2CCN(CCN3CCC(NC(=O)c4ccc(-c5ccc(C#N)cc5)cc4)CC3)CC2)c1` [TCMDC-138860], for which the “% Inhibition” value is -1.987%.

For `Cc1cc(N[C@@H](CC(C)C)C(=O)NCCOc2ccccc2)nc(Nc2ccccc2)n1` [TCMDC-134741], the “% Inhibition” value stood at -17.47%.

Regarding `O=[N+]([O-])c1ccc(C=NNc2nc(Nc3ccccc3)nc(Nc3ccccc3)n2)o1` [TCMDC-125802], the “% Inhibition” value worked out at 108.2%.

As for `CNCCCCCCOc1ccc(CC(C)NCC(O)c2cccc(C(F)(F)F)c2)cc1` (stereo not drawn) [TCMDC-131523], the “% Inhibition” value worked out at 111.6%.

Consider `CCCCCN1CCCC1CNS(=O)(=O)c1ccc(C(=O)Nc2cccc(C(F)(F)F)c2)cc1` (stereo not drawn) [TCMDC-133688], for which the “% Inhibition” value turned out to be -7.266%.

For the molecule `C[C@@H](N)C#Cc1cc2c(Nc3ccc(OCc4cccc(F)c4)c(Cl)c3)ncnc2s1` [TCMDC-134655], the “% Inhibition” value is 18.43%.

`COc1cc(NC(=O)c2cccs2)c(OC)cc1NC(=O)Nc1cccc(Cl)c1` [TCMDC-123531]: the “% Inhibition” value stood at -32.35%.

`Cc1cc2nc(-c3ccc(/C=C/C(=O)NC4CCCCC4)cc3)[nH]c2cc1C` [TCMDC-140435]: the “% Inhibition” value is -5.542%.

Take `O=C(NCCCCCN1CCC(c2c[nH]c3ccccc23)CC1)c1ccc(-c2cccnc2)cc1` [TCMDC-139183]: the “% Inhibition” value turned out to be 113.1%.

Regarding `Cc1cc(C(=O)Nc2ccc3c(c2)CCN3C2CCN(Cc3cc(F)cc(F)c3F)C2)no1` (stereo not drawn) [TCMDC-135083], the “% Inhibition” value is 0.2789%.

As for `O=C(Cc1c[nH]cn1)Nc1cccc(-c2ccc(-c3nc4cc(C(F)(F)F)ccc4[nH]3)s2)c1` [TCMDC-136945], the “% Inhibition” value was 84.53%.

Regarding `COc1cc2nc(N3CCC(CNC(=O)c4ccc(-c5ccc(-c6noc(C)n6)cc5C)cc4)CC3)nc(N)c2cc1OC` [TCMDC-138155], the “% Inhibition” value is 105.9%.

For the molecule `O=C(/C=C/c1ccc(Cl)c(Cl)c1)NCC1CCC(N2CCC(c3c[nH]c4ccccc34)CC2)CC1` (stereo not drawn) [TCMDC-139676], the “% Inhibition” value is on record as 103.8%.

On to `COc1ccc2nc3cc(Cl)ccc3c(NCCCN3CCNCC3)c2c1` [TCMDC-137580], for which the “% Inhibition” value is on record as 104.3%.

`CC(C)C1CCc2nc(N)nc(N)c2C1` (stereo not drawn) [TCMDC-137947]: the “% Inhibition” value was 0.4281%.

For `Cc1cc(NC(=O)c2coc3cc(F)c(N4CC(C)N(C)C(C)C4)cc23)cnc1-c1ccc(C#N)cc1` (stereo not drawn) [TCMDC-141403], the “% Inhibition” value is given as -2.152%.

On to `Cc1cc(NCCc2ccccc2)nc(/N=C(\N)Nc2cccc(Cl)c2)n1` [TCMDC-138364], for which the “% Inhibition” value was determined as 54.32%.

Consider `O=C(C=Cc1ccc(Cl)c(Cl)c1)NCCCCCN1CCCC(CCCNC(=O)C2CC2c2ccccc2)C1` (stereo not drawn) [TCMDC-139578], for which the “% Inhibition” value was 25.82%.

`CCC(C)NC(=O)Cn1c2ncccc2c(=O)n1-c1ccc(C)cc1` (stereo not drawn) [TCMDC-124738]: the “% Inhibition” value is reported as -0.9664%.
